These compounds were tested on Hsp90 CT (assay: direct binding to Hsp90 C-terminal domain – biophysical, surface plasmon resonance, orthogonal assay for selective HSP90 inhibitor project, late-stage follow-up (AID 652181)). Conditions: Surface plasmon resonance binding to HSP90 domains, at 200 µM, stronger effect = higher value.

Structure (SMILES)	binding
CCc1ccc(OCc2ccc(C(=O)OC)o2)cc1	6.78
COC(=O)c1ccccc1OCCCOc1ccc(C)cc1OC	10.2
COc1ccccc1NC(=O)c1coc(=O)c(Br)c1	11.7
COc1cc(/C=N/Nc2ccc(Cl)c(C(=O)O)c2)ccc1OC(=O)c1ccc(F)cc1	-4.19
CCOC(=O)c1csc(NC(=O)c2cc3ccccc3o2)n1	6.43
Cc1cc(NO)nc(-c2ccc(Br)cc2)n1	0.77
CC(=O)Nc1ccccc1OCC(=O)c1cc(C)n(Cc2cccs2)c1C	10.6
CCOC(=O)C1=C(c2ccc(OC)cc2)C(=O)c2ccccc2C1=O	11.2
Cc1c(-c2nc(-c3ccc(C(C)(C)C)cc3)no2)n(C)oc1=O	4.46
Cc1c(-c2nc(-c3ccc(C(F)(F)F)cc3)no2)n(C)oc1=O	7.47
